The results in this text go back to PubChem BioAssay AID651813 (National Center for Advancing Translational Sciences (NCATS), 2012).

In all, about 2,100 compounds went through this assay and about 1,100 (52%) were called active. Not shown: some 27% with an inconclusive outcome. The set was probably picked from earlier hits. This is one part of the list. Values without a mark were called inactive. Calls come from the whole dose curve; as a rule, active = well fitted inhibition curve with a large enough effect; inconclusive = small, poorly fitted or top-dose-only effect; inactive = no such curve, though single readings can be large or run the other way.
Potency is the fitted concentration of half-maximal effect.

DNA dC->dU-editing enzyme APOBEC-3G (Homo sapiens), sequence (Q9HC16 whole entry, looked up): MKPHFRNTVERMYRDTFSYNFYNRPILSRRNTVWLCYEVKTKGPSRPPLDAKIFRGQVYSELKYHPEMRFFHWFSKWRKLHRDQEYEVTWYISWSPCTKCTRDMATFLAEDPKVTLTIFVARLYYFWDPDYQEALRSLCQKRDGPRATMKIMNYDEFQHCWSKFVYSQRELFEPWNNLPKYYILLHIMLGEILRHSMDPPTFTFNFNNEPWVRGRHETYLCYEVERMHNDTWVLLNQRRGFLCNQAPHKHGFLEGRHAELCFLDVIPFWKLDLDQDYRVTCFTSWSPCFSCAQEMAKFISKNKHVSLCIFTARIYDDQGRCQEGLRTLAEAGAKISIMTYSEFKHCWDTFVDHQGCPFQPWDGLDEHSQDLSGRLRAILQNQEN

This experiment addresses DNA dC->dU-editing enzyme APOBEC-3G (Homo sapiens) (UniProt Q9HC16). The experiment is described as follows: qHTS for inhibitors of Vif-A3G interactions: Cherry picks counterscreen.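 For max response: max response given as percent of control signal.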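 Note: hits raise yellow fluorescence by blocking Vif-driven A3G-eYFP degradation; nearly all actives have a fitted effect of over 70% in size.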 Particulars: HeLa A3G-eYFP + Vif (tagged APOBEC3G with the HIV-1 protein that degrades it), eYFP fluorescence, 24 h. The text has this:
The recent discovery and characterization of host restriction factors, which provide a potent defense to invading retroviruses, has provided new targets for antiviral drug development. APOBEC3G (A3G) and APOBEC3F (A3F) are potent cytidine deaminases that block HIV-1 replication; HIV-1 expresses the Vif protein, which counteracts A3G and A3F by binding to them and inducing their proteasomal degradation. The Vif-A3G and Vif-A3F interactions provide two potential targets for development of small molecules which can interfere with the ability of Vif to degrade A3G or A3F. […] To identify inhibitors that can interfere with Vif mediated degradation of A3G and A3F, we have developed Hela cell lines that stably express A3G or A3F tagged with eYFP at the C-terminal end (A3G-eYFP or A3F-eYFP, respectively) and Vif. In the absence of an inhibitor, Vif induces degradation of A3G-eYFP and A3F-eYFP, and the cells are not fluorescent. In the presence of an inhibitor, it is expected that Vif will be unable to degrade A3G-eYFP and/or A3F-eYFP, resulting in an increase in yellow fluorescence. In this counterscreen assay, Vif A3G was screened against the cherry picks ordered from the MLSMR. NIH Chemical Genomics Center [NCGC] NIH Molecular Libraries Probe Centers Network [MLPCN] MLPCN Grant: MH093245 Assay Submitter (PI): Vinay Pathak, National Cancer Institute
A3G-Vif cells were harvested from T225 flask and resuspended in phenol free OPTI-MEM medium with 5% FBS. Then 5 uL of 140,000 cells/mL resuspended cells was dispensed into each well of low base Aurora COC 1,536-well plates (black walled, clear bottom) using a Multidrop Combi dispenser. After overnight culture at 37 deg C with 5% CO2, a total of 23 nL of compounds at 5 selected concentrations from the NPC or positive control (2 mM stock of MG132) in DMSO was transferred to each well of the assay plate using a pintool (Kalypsys, San Diego, CA), and the plates were further incubated at 37 deg C with 5% CO2 for 24 hours. After that, the plates were measured on Acumen Explorer (TTP Lab Tech). The fluorescence was detected by 488 nm/Ex and […].
As for `CCS(=O)(=O)N1N=C(c2cccc(NS(C)(=O)=O)c2)CC1c1ccccc1` (configuration not stated), the Potency was 20.6 µM (active).
Still for that read-out and setting: under `CCCCNC(=O)/C(C#N)=c1\s/c(=C\c2ccccc2OC(F)F)c(=O)n1CCCOC` stands 18.4 µM (active); under `CC(=O)OC1C2(CC3N4C(=O)C5(CO)SSC4(CC31O)C(=O)N5C)OC(C)C(C)(C)C2=O` (configuration not stated), 12.5 µM (active); under `CN1/C(=C\C=C2C(=O)NC(=O)NC2=O)C(C)(C)c2ccccc21`, 2.91 µM (active).
On the same count and under the same terms, with `COc1cc(C2C(C#N)=C(N)Oc3cc(O)ccc32)cc(OC)c1OC` (configuration not stated) the figure was 1.77 µM (active).
Still for that read-out and setting: with `O=c1c2ccccc2nc(/C=C/c2ccc([N+](=O)[O-])o2)n1-c1ccc(O)cc1` the figure was 8.86 µM (active); with `CCN(CC)c1ccc(/C=C2\C(=O)NC(=S)N(c3ccc(OC)cc3OC)C2=O)o1`, 18.4 µM (active); with `CCCCn1c(O)c(C(=O)/C=C/c2c[nH]c3ccccc23)c(=O)[nH]c1=O`, 4.44 µM (active).
Turning to `O=Cc1c(C(=O)O)n(Cc2ccc(Cl)cc2)c2ccccc12`, the Potency is 3.66 µM (active).
As for `Cc1ccccc1-n1c(O)c(/C=C/C=Nc2ccccc2)c(=O)[nH]c1=O`, the max response was 55.1%.
As for `CC(C)c1ccc(N2C(=O)NC(=O)/C(=C/C=C/c3ccco3)C2=O)cc1`, the Potency was 14 µM (active).
Same read-out and setting: with `CN1C(=O)/C(=C\c2ccc(N3CCCCC3)o2)C(=O)NC1=S` the figure was 17.7 µM (active); with `Cc1c(Cl)cccc1NC(=O)c1oc2ccc(S(=O)(=O)N3CCC4(CC3)OCCO4)cc2c1C`, 7.31 µM (active).
`CCN(CC)c1ccc(N=Cc2c(O)n(CCC3=CCCCC3)c(=O)[nH]c2=O)cc1`: the Potency is 23.1 µM (active).
With `COc1ccc2nc(NC(=O)c3nc(S(=O)(=O)Cc4cccc(C)c4)ncc3Cl)sc2c1`, the max response is 58.8%.
The same measure, in the same setting: with `Cc1cccc(-n2c(O)c(/C=C/C=Nc3ccccc3)c(=O)[nH]c2=O)c1` the figure was 59.1%.
For `COc1cc2c(cc1O)[C@@H]1Cc3ccc(OC)c(O)c3CN1CC2`, the Potency was 12.5 µM (active).
The same measure, in the same setting: under `CN1C(=O)/C(=C/c2ccc(N3CCCCCC3)o2)C(=O)NC1=S` stands 15.8 µM (active); under `CCN(CC)c1ccc(/C=C2\C(=O)NC(=S)N(C)C2=O)o1`, 14 µM (active).
Take `Cc1cccc(CN2CCCC(C(=O)c3cccc(OC(C)C)c3)C2)n1` (configuration not stated): the max response is 2.93%.
Turning to `O=C1NC(=S)SC1=Cc1ccc(N(CCCl)CCCl)cc1`, the Potency was 15.8 µM (active).
On the same count and under the same terms, under `CN1CCN(c2ccc(/C=C3\C(=O)NC(=S)N(c4cccc(Br)c4)C3=O)o2)CC1` stands 16.4 µM (active).
Still for that read-out and setting: under `Cc1ccccc1-n1c(/C=C/c2ccc(N(C)C)cc2)nc2ccccc2c1=O` stands 1.46 µM (active).
In the case of `COc1cccc(C2=CC(c3cc(Br)ccc3F)n3nnnc3N2)c1` (configuration not stated), the Potency is 1.84 µM (active).
Same read-out and setting: under `CN1C(=O)C(=Cc2ccc(N3CCOCC3)o2)C(=O)N(C)C1=O` stands 23.1 µM (active); under `C=CCn1c(O)c(C(C)=Nc2ccc(N(CC)CC)cc2)c(=O)[nH]c1=O`, 9.94 µM (active); under `N#CC1=C(N)Oc2c(c(=O)sc3ccccc23)C1c1cccnc1` (configuration not stated), 5.59 µM (active).
As for `Cc1ccc(CNC(=O)c2ccccc2NC(=O)c2nsc3ccccc23)cc1`, the Potency was 23.1 µM (active).
Same read-out and setting: with `CN1C(=O)C(=Cc2ccc(N3CCCCC3)o2)C(=O)N(C)C1=S` the figure was 2.91 µM (active); with `CCN1C(=O)/C(=C/c2ccc(N(CC)CC)cc2OC)C(=O)NC1=S`, 18.4 µM (active); with `NC(=Nc1ccccc1)NN=Cc1c[nH]c2ccccc12`, 2.23 µM (active).
Same read-out and setting: with `CC(C)c1ccc(N2C(=O)NC(=O)/C(=C\C=C\c3ccco3)C2=O)cc1` the figure was 14 µM (active).
Same read-out and setting: under `CCN(CC)c1ccc2c(cc1=O)[C@@H](NC)CCc1cc(OC)c(OC)c(OC)c1-2` stands 2.5 µM (active); under `CN1C(=O)C(=Cc2ccc(N3CCOCC3)o2)C(=O)N(C)C1=S`, 20.6 µM (active); under `C=C1C(=O)OC2C1CCC(C)C1(O)C=CC(=O)C21C` (configuration not stated), 8.86 µM (active).
As to `ClCCN(CCCl)c1ccc(C=Cc2ccncn2)cc1`, the max response was -8.89%.
As to `Cc1cccc(-n2c(/C=C/c3c(C)[nH]c4ccccc34)nc3ccccc3c2=O)c1`, the Potency is 18.4 µM (active).
Same read-out and setting: under `COc1ccc(-n2c(/C=C/c3ccc(O)c(OC)c3)nc3ccccc3c2=O)cc1` stands 23.1 µM (active).
Still for that read-out and setting: with `Cc1nn(Cc2ccccc2)c(C)c1C(=O)OCC(=O)Nc1ccccc1SCC#N` the figure was 15.8 µM (active); with `CN(C)c1ccc(C(=O)c2ccc(N(C)C)cc2)cc1`, 1.58 µM (active); with `Cc1cc(N2CCCC2)ccc1C=C(C#N)C#N`, 11.6 µM (active).
On the same count and under the same terms, with `O=c1nc(/C=C/c2ccc(Cl)cc2Cl)cc(C(F)(F)F)[nH]1` the figure was 17.7 µM (active); with `COc1ccc(-n2cnc3cc(C(=O)N4CCC5(CC4)OCCO5)ccc32)cc1`, 9.94 µM (active).
As for `O=C1NC(=O)N(c2ccc3c(c2)OCO3)C(=O)/C1=C/c1ccc(N2CCCCC2)o1`, the Potency was 23.1 µM (active).
Regarding `COc1ccc(-c2ccc(OC)c(OC)c2OC)cc1`, the Potency is 3.96 µM (active).
Same read-out and setting: under `CCN(CC)c1ccc(C=C2C(=O)N(C)C(=S)N(C)C2=O)o1` stands 6.27 µM (active); under `Cc1cccc(-n2c(/C=C/c3ccc([N+](=O)[O-])o3)nc3ccccc3c2=O)c1`, 5.17 µM (active); under `O=c1[nH]c(CN2CC=C(c3ccccc3)CC2)nc2scc(-c3ccccc3)c12`, 8.2 µM (active).
Still for that read-out and setting: with `Cc1cc(N(CCCl)CCCl)ccc1C=Cc1ccncn1` the figure was 20.6 µM (active).
On the same count and under the same terms, with `O=C(Cc1ccccc1)c1ccccn1` the figure was 12.5 µM (active).
Regarding `Cc1cc(/C=C2\C(=O)NC(=O)N(c3ccc(Br)cc3)C2=O)c(C)n1C`, the max response is 8.75%.
Consider `CC1=CC(=Cc2sc3ccccc3[n+]2C)C=C(C)O1`, for which the Potency was 20.6 µM (active).
Still for that read-out and setting: under `CCN(CC)c1ccc(N=Cc2c(O)n(Cc3ccccc3)c(=O)[nH]c2=O)cc1` stands 13 µM (active); under `CC(=O)Nc1cccc(-c2ccnc3c2CC(C(=O)NCc2ccco2)O3)c1` (configuration not stated), 6.27 µM (active); under `Nc1ccc2c3c(cccc13)-c1ccccc1-2`, 2.31 µM (active).
As to `O=C1NC(=O)N(c2ccc3c(c2)OCO3)C(=O)/C1=C\c1ccc(N2CCCCC2)o1`, the Potency was 20.6 µM (active).
On the same count and under the same terms, with `CC(=O)O[C@@]12CO[C@@H]1C[C@H](OC1OCC(O)C(O)C1O)[C@@]1(C)C(=O)[C@H](O)C3=C(C)[C@@H](OC(=O)[C@H](O)[C@@H](NC(=O)c4ccccc4)c4ccccc4)C[C@@](O)([C@@H](OC(=O)c4ccccc4)C12)C3(C)C` (some centres not stated) the figure was 1.25 µM (active).
